Only some compounds are listed: those with a hit (about 19% of all), similar ones and a draw of the others.
HT1080NT lethal – kills 2HG-producing HT-1080-NT fibrosarcoma cells; HT-1080-NT fibrosarcoma viability, CellTiter-Glo ATP luminescence, 48 h; hit rate 1.6% among 360,000; Potency, µM (doses to about 46.1 µM), hits mostly cytotoxic; AID 686970;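 further: NT is the 2HG producing partner of a matched IDH1 knockdown line; nearly all actives have a fitted effect of over 55% in size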
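HT-1080-NT; 750 cells/well; 5% FBS RPMI; 48 h compound, 37 degrees C; CellTiter-Glo luminescence; curve fitting and curve-class assignment.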
TDP1 cell noCPT – qHTS for Inhibitors of human tyrosyl-DNA phosphodiesterase 1 (TDP1): qHTS in cells in absence of CPT. hit rate 15% among 420,000. Potency, µM (doses to about 46.2 µM), usual class: inhibitors. AID 686978, 2013. DT40 Tdp1-/- hTDP1 cells, no CPT, ATP luminescence, 48 h; further: nearly all actives have a fitted effect of over 55% in size
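Cells were dispensed at 400 per well, compounds added by pin tool, plates incubated ≥48 hr at 37 °C, then CellTiter-Glo added for 30 min at room temperature before luminescence reading. Line: DT40 Tdp1-/- complemented with hTDP1; camptothecin omitted.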
ELG1 repair inh – ELG1-dependent DNA repair inhibition; HEK293T ELG1-luciferase reporter, luminescence, 16 h; DNA damage induced by 5-fluorouridine; Potency, µM (top dose mostly 46.1 µM), actives largely listed as inhibitors; hit rate 2.3% among 330,000; further: nearly all actives have a fitted effect of over 55% in size
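Cells (2,000 per well) received 5-fluorouridine plus test compound or DMSO and were incubated 16 hr at 37 °C, 5% CO2. Luciferase activity was read by luminescence 30 min after ONE-Glo addition; signal suppression marked inhibition of damage-induced ELG1 function.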
DT40 TDP1 CPT – growth inhibition of DT40 Tdp1-/-;hTDP1 cells with camptothecin (screen for TDP1 inhibitors); AID 686979; Potency, µM (top dose mostly 46.2 µM), actives largely listed as inhibitors; chicken DT40 Tdp1-/-;hTDP1 cells + 20 nM CPT, ATP luminescence, 48 h; hit rate 12% among 420,000; further: nearly all actives have a fitted effect of over 55% in size
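Cell growth measured by CellTiter-Glo luminescence after a minimum 48 h, 37 C compound exposure with 20 nM CPT in Tdp1-knockout DT40 cells stably expressing hTDP1, seeded 400/well; qHTS titration format.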
IL1B secr inh – inhibitors of inflammasome signaling (IL-1 beta secretion). THP-1 LPS/ATP IL-1B secretion, AlphaLISA, 16 h; hits give low values. hit rate 4.7% among 360,000. activity change, % at 57.5 µM; in the data active means activity change below about -50%; inconclusive means mostly about -30% to -49%
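THP-1 cells pretreated 1 hr with compounds (up to 57.5 uM final), then stimulated with LPS (250 ng/mL final) plus ATP (1.25 mM final); secreted IL-1B measured by AlphaLISA after 16 hr, decreased signal indicating inhibition.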
HT1080 IDH1KD tx – toxicity to HT-1080 IDH1 knockdown cells (counter line); HT-1080 IDH1 knockdown viability, ATP luminescence, 48 h; Potency, µM (highest dose often 46.1 µM), most hits filed as cytotoxic; hit rate 2% among 360,000
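Using the IDH1-knockdown HT-1080 line run in the same batch and compound series as the NT line, viability after 48 h at 37 °C was determined by CellTiter-Glo luminescence and expressed as % activity.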
Hits are given with their value; i = inactive; ? = inconclusive; nt = no result given; [ ] = remark or other dose. Unless noted, the call rests on the fitted dose curve; in most records, active means well fitted curve in the direction sought with a large enough effect; inconclusive means small, poorly fitted or top-dose-only effect, or another doubt; inactive means no such curve, though single readings can be large; an effect the other way counts as inactive or inconclusive.

SMILES	HT1080NT lethal	TDP1 cell noCPT	ELG1 repair inh	DT40 TDP1 CPT	IL1B secr inh	HT1080 IDH1KD tx
COc1ccc2[nH]c3c(c2c1)CCN1C(=O)C(CC(=O)NCCN2CCOCC2)C[C@H](C(=O)N(C(C)C)C(C)C)[C@@]31C (stereo partly drawn)	i	i	i	?	i	i
Cc1ccc(N2CCN(S(=O)(=O)c3cc(C(=O)Nc4cc(Cl)cc(Cl)c4)ccc3F)CC2C)cc1 (stereo not drawn)	nt	16µM	nt	?	nt	nt
O=C1CCCN1C(=O)COc1ccccc1[N+](=O)[O-]	i	i	i	i	i	i
COC(=O)N1c2ccccc2C=Cc2ccccc21	?	20.6µM	i	?	i	?
Cc1csc(NC(=O)CSc2nnc(C)n2Cc2ccco2)n1	i	i	i	i	i	i
C#CCN1C(=O)C2(OCCO2)c2ccccc21	i	i	i	i	i	i
COC(=O)c1ccc(C(=O)OC)c(NC(=O)COC(=O)CCOc2ccc(C)cc2)c1	i	i	i	i	i	i
COc1ccc(CCNC(=O)Cn2c(=O)n(-c3cc(F)ccc3F)c(=O)c3sccc32)cc1OC	i	14.6µM	?	?	i	i
COc1ccc(S(=O)(=O)N2CCOCC2)cc1NC(=O)CC(C)c1ccccc1 (stereo not drawn)	i	20.6µM	?	i	i	i
CC(=O)Nc1ccc(S(=O)(=O)N2C(C)CCCC2C)cc1 (stereo not drawn)	i	?	i	?	i	i
COc1cc2c3nc4n(c(=O)c3n(CC(=O)NCC3CCCO3)c2cc1OC)CCS4 (stereo not drawn)	i	i	i	i	i	i
O=[N+]([O-])c1ccccc1/C=C/c1ccnc2ccccc12	nt	14µM	nt	?	nt	nt
Cc1ccc(S(=O)(=O)N2CCN(c3ccnc4cc(Cl)ccc34)CC2)cc1C	i	?	?	?	?	i
CCc1cc2c(=O)c(-c3cnn(-c4ccccc4)c3)c(C)oc2c(CN2CCCCC2)c1O	?	25.9µM	i	?	i	?
CC1CCCC(NC(=O)c2cccc(S(=O)(=O)N3CCCCC3)c2)C1C (stereo not drawn)	i	?	i	20.6µM	i	i
COc1ccc(NC(=O)CN(C)C(=O)Cc2c(C)nc3ccccc3c2C)cc1	i	?	?	?	i	i
CCn1cc(C(=O)NCc2cccc(F)c2)c(=O)c2cc(F)c(N3CCN(C(=O)c4ccco4)CC3)cc21	13µM	8.2µM	13µM	5.8µM	-54	23µM
CC(Oc1ccc(/C=N/NC(=O)Cc2cccc3ccccc23)cc1)C(=O)O (stereo not drawn)	i	i	i	i	i	i
COc1ccccc1C1CC(c2ccco2)=NN1S(C)(=O)=O (stereo not drawn)	i	?	?	21µM	i	i
COc1cccc(CNC(=O)C2CCCN(c3nc4ccccc4n4cccc34)C2)c1 (stereo not drawn)	nt	15µM	nt	?	nt	nt
COc1ccc(CC(=O)NC2CCN(Cc3nnnn3C(C)(C)C)CC2)cc1OC	i	i	i	i	i	i
O=C(c1c(F)cccc1F)N1CCCC(c2nc(-c3ccc(F)cc3)no2)C1 (stereo not drawn)	i	16µM	?	23µM	i	i
CCn1c(=O)c2cc(C(=O)NCCC(C)C)sc2c2ccccc21	i	?	?	i	?	i
CC(=O)Nc1ccc(S(=O)(=O)Nc2cccc3cccnc23)cc1	i	i	i	i	i	i
COc1cccc(NC(=O)c2ccc(CN3CCOCC3)cc2)c1	i	?	?	i	i	i
Cc1ccc(C)c(NC(=O)CN(C)C(=O)c2cc([N+](=O)[O-])ccc2N2CCOCC2)c1	i	i	i	i	i	i
CN(C1CCCCC1)S(=O)(=O)c1ccc(F)c(C(=O)Nc2ccc(C(F)(F)F)cc2)c1	nt	20.6µM	nt	23.1µM	nt	nt
CCC(CO)Oc1cc(NC(=O)c2ccccc2[N+](=O)[O-])c2ncn(C(C)C)c2c1 (stereo not drawn)	i	?	i	16µM	i	i
CCCCn1c(N)c(N(CCC(C)C)C(=O)c2ccc(C)c(S(=O)(=O)N3CCOCC3)c2)c(=O)[nH]c1=O	i	i	i	i	i	i
